An excerpt weighted towards active compounds, which were near 4.1% of everything screened.
NALP1 inh: inhibitors of NALP1 inflammasome in yeast; S. cerevisiae NALP1/ASC/caspase-1 growth, X-gal OD620, 72 h; inhibition, % at 10 µM; actives 0.61% (n = 280,000); AID 2071; in the data active = inhibition mostly above about 24%, no sharp cut-off; inactive = mostly below about 32%
tim10-1 inh: tim10-1 yeast growth inhibition; inhibition, % at 20 µM; actives 2.2% (n = 330,000); S. cerevisiae tim10-1 ts strain growth, BacTiter-Glo, 24 h;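 active = inhibition of at least 40%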;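 note: mutant grown at 25 °C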
tim23-1 inh: inhibits growth of tim23-1 mutant yeast; S. cerevisiae tim23-1 growth, BacTiter-Glo luminescence, 24 h; inhibition, % at 20 µM; actives 1.3% (n = 330,000); AID 463212;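 active = growth inhibition of the mutant yeast at or above 50%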;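 note: temperature-sensitive mutant grown at 25 °C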
NLRP3 yeast inh: inhibitors of NALP3 inflammasome in yeast. Yeast reconstituted NLRP3/ASC/caspase-1, beta-gal luminescence, 24 h. inhibition, % at 10 µM. actives 0.39% (n = 330,000). AID 2825;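 active = inhibition of 50% or more; inactive = inhibition below 50%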
TIM10 inh: TIM10 yeast growth inhibition | inhibition, % at 10 µM | AID 463195 | actives 1.4% (n = 330,000) | S. cerevisiae TIM10 strain growth, BacTiter-Glo luminescence, 24 h;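 active = inhibition of 40% or more at the single tested concentration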;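 note: wild-type TIM10 isogenic control strain grown at permissive 25 °C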
tim10-1 confirm: confirmation of tim10-1 mutant yeast growth inhibitors | shares compounds with tim10-1 inh | S. cerevisiae tim10-1 ts strain growth, BacTiter-Glo, 24 h | inhibition, % at 20 µM | actives 56% (n = 7,400) | AID 463213;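 active = inhibition of yeast growth at or above a set limit in either of two repeat tests at 20 µM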;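 note: tim10-1 mutant grown at permissive 25 °C to find synthetic lethal compounds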
Large screens that a line does not name were inactive (follow-up assays come after a bar, where shown).

O=c1c2ccccc2oc2ccc(C#CC3(O)CCCCC3)cc12	tim10-1 inh 45 (no result: NALP1 inh) | tim10-1 confirm 36
O=C(C1CCN(C2CC(=O)N(c3cccc(Cl)c3)C2=O)CC1)N1CCCC1 (stereo not given)	tim10-1 inh 55.4 | tim10-1 confirm 47.2
COc1ccc(-n2c(CNc3ccc(C)cc3)nnc2SCc2ccccc2)cc1	tim10-1 inh 42.9 | tim10-1 confirm 34.0
CC1CC(C)CN(S(=O)(=O)c2ccc(C(=O)Nc3nnc(C4CC4)o3)cc2)C1 (stereo not given)	tim10-1 inh 46.6 | tim10-1 confirm inactive
CCn1nc(C)c(C(=O)Nc2cc(Oc3cc(C)cc(C)c3)cc([N+](=O)[O-])c2)c1C	tim10-1 inh 42.7 | tim10-1 confirm 38.8
O=C1CCSc2ccc(Cl)cc2N1Cc1ccc(Cl)cc1	tim10-1 inh 45.5 | tim10-1 confirm inactive
COc1cc2c(cc1OC)[C@H](C)N(C(=O)NCc1ccccc1)CC2	none
O=C(N/N=C/c1ccc(O)cc1O)c1ccncc1	none
O=C(OCCNc1ncc(C(F)(F)F)cc1Cl)c1ccc(S(=O)(=O)N2CCOCC2)cc1	none
CCN(CC)S(=O)(=O)c1cc(OC)ccc1N=Nc1ccc(O)c2ncccc12	tim10-1 inh 44 | tim10-1 confirm 42
CCS(=O)(=O)c1ccc(OC)c(N=Nc2ccc(O)c3ncccc23)c1	tim10-1 inh 41 | tim10-1 confirm 38
CC(C)OCCCn1c(=O)c2ccccc2n2c(CCC(=O)N3CCN(c4ccccn4)CC3)nnc12	none
CC1CCCCC1NC(=O)CCS(=O)(=O)c1ccc(Cl)cc1 (stereo not given)	none (no result: NALP1 inh)
Nc1nc(-c2ccccc2)cc(-c2ccccc2O)n1	tim10-1 inh 43 | tim10-1 confirm inactive
CCOC(=O)c1c(C)oc2ccc(NS(=O)(=O)c3cccs3)cc12	tim10-1 inh 42.4 | tim10-1 confirm inactive
COc1ccc(-c2cc(=O)oc3c(C)c(OC(C)C(=O)Nc4ccc(CN5CCOCC5)cc4)ccc23)cc1 (stereo not given)	tim10-1 inh 42.6 | tim10-1 confirm inactive
CC(NC(=O)Nc1cccc([N+](=O)[O-])c1)(C(F)(F)F)C(F)(F)F	tim10-1 inh 42 | tim10-1 confirm 33
CC[C@@H](C)[C@H](NC(=O)OC(C)(C)C)c1nnc(S(=O)(=O)Cc2cc(C)ccc2C)o1	tim10-1 inh 52 | tim10-1 confirm 57
CCCOc1ccc(N2C(=O)C/C(=C\c3ccccc3)C2=O)cc1	none
COc1ccccc1NC(=O)C1CCN(C(=O)C2CC(=O)N(c3ccc(C)cc3)C2)CC1 (stereo not given)	none
CC1=C(/C=C/C(C)=C/C=C/C(C)=C/CO)C(C)(C)CCC1	tim10-1 inh 43.6 (no result: NALP1 inh) | tim10-1 confirm inactive
COc1ccc(-c2nc3n(c(=O)c2C#N)CCS3)cc1	tim10-1 inh 45 | tim10-1 confirm inactive
Cc1nc(-c2noc(-c3ccc(Cl)cc3)n2)c(C(F)(F)F)o1	none
COc1ccc(-n2c(SCC(=O)Nc3ccc4c(c3)OCO4)nc3ccccc3c2=O)cc1	tim10-1 inh 40.4 | tim10-1 confirm inactive
O=C(NCc1ccco1)c1cc(-c2cccc(Cl)c2)on1	none
COc1ccccc1NC(NC(=O)c1cccnc1)C(Cl)(Cl)Cl (stereo not given)	none
O=C(CNC(=O)c1ccccc1)NC1(C(=O)NC2CCCCC2)CCCCC1	none
Nc1cccnc1Sc1cccc(Cl)c1	tim10-1 inh 41.2 | tim10-1 confirm inactive
CCOC(=O)CSc1nnc(CNc2ccccc2Cl)n1-c1ccccc1	tim10-1 inh 45.2 | tim10-1 confirm inactive
N#Cc1c(N2CCCC(O)C2)nc(N)c2c(N)nc3c(c12)CC(=O)N3C12CC3CC(CC(C3)C1)C2 (stereo not given)	tim10-1 inh 50 | tim10-1 confirm 33
O=C(CN1CCN(S(=O)(=O)c2ccccc2)CC1)Nc1ccc(Cl)c(Cl)c1	tim10-1 inh 43.1 | tim10-1 confirm 30.0
CC1(C)CC(=O)C(N=Nc2ccc(-c3ccccc3)cc2)=C(O)C1	none
N/C(CCS(=O)(=O)c1ccc(Cl)cc1)=N\OC(=O)c1ccccc1C(F)(F)F	tim10-1 inh 64 | tim10-1 confirm 78
CC(C)(C)C1C=C(Sc2ccccc2)C(=O)O1 (stereo not given)	tim10-1 inh 44 | tim10-1 confirm 35
COc1ccc2oc(C(=O)Nc3ccc(S(=O)(=O)N(C)C4CCN(C)CC4)cc3)c(C)c2c1	none
C=CCNC(=S)N(CC)c1cccc2ccccc12	none
Cc1ccc2c(N)c(C(=O)N(c3ccccc3)c3ccccc3)sc2n1	tim10-1 inh 43.6 | tim10-1 confirm inactive
Cc1ccc(N2C(=O)C3C4CC(=O)C(c5ccccc54)C3C2=O)cc1C (stereo not given)	none
CNc1nc(-c2ccccn2)nnc1-c1ccccc1	tim10-1 inh 44.6 | tim10-1 confirm 32.1
Cc1ccc(-c2nn3c(C)nnc3c3ccccc23)cc1S(=O)(=O)N1CCN(CCO)CC1	tim10-1 inh 44 | tim10-1 confirm inactive
CCOC(=O)C1CCN(S(=O)(=O)c2ccc(Cl)cc2OC)CC1	none
CCOC(=O)C1CCCN(C(=O)c2cccc(S(=O)(=O)N(Cc3ccccc3)c3ccccc3OC)c2)C1 (stereo not given)	none (no result: NALP1 inh)
CC(C)(C)OC(=O)N[C@@H](Cc1ccccc1)c1nnc(S(=O)(=O)Cc2cccc(F)c2)o1	tim10-1 inh 59 | tim10-1 confirm 50
COc1cc(NC(=O)c2ccc(C)cc2C)ccc1NC(=O)c1cccs1	none
CCOC(=O)N1CCC(NC(=O)c2ccc3c(c2)N=C(CC)c2ccccc2S3)CC1	tim10-1 inh 44.9 | tim10-1 confirm inactive
CC1CCCN(S(=O)(=O)c2ccc(NC(=O)C3CCN(C(=O)C(C)(C)C)CC3)cc2)C1 (stereo not given)	none (no result: NALP1 inh)
N/C(=N\OC(=O)c1ccc(=O)n(Cc2ccccc2)c1)c1ccccn1	none
Cc1cc(C)n(C(=O)c2cc([N+](=O)[O-])cc([N+](=O)[O-])c2)n1	none
COc1cccc2cc(C(=O)OCc3ccccc3)c(=O)oc12	tim10-1 inh 42 | tim10-1 confirm inactive
COc1cccc(CN2C(=O)[C@H]3Cc4c([nH]c5ccccc45)C(C)(C)N3C2=O)c1	tim10-1 inh 45 (no result: NALP1 inh) | tim10-1 confirm inactive
COc1ccc(NC(=O)C2CC(=O)N(Cc3ccco3)C2)cc1Cl (stereo not given)	none (no result: NALP1 inh)
N#Cc1ncc(Cc2ccccc2)nc1C#N	tim10-1 inh 40.9 | tim10-1 confirm 38.2
Cc1ccc(C)c(S(=O)(=O)N2CCN(C(=O)c3ccncc3)CC2)c1	none (no result: NALP1 inh)
Cc1cccc(Cn2cnc3ccccc32)c1	none
COc1ccc(-n2cc(CNCc3cnc4ccccn34)c(-c3cccc(F)c3)n2)cc1	none
O=C(Nc1cccc(C(=O)Nc2cccc(Br)c2)c1)c1ccccc1	none
CC(=O)Nc1ccc(S(=O)(=O)N2CCCCC2c2cccnc2)cc1 (stereo not given)	none
CC(C)Cn1cc(F)c(=O)n(CC(C)C)c1=O	none
CCc1c(C)[nH]c2ccc(OC)cc2c1=S	tim10-1 inh 46 | tim10-1 confirm 36
Cc1sc2nc(CN3CCOCC3)nc(Oc3ccc(NC(=O)c4ccco4)cc3)c2c1C	tim10-1 inh 48.2 | tim10-1 confirm inactive
